Compound activity (PubChem BioAssay)
An excerpt weighted towards active compounds, which were near 4.7% of everything screened.
ADAM10 inh: ADAM10 inhibition, QFRET primary screen. inhibition, % at 7 µM. recombinant ADAM10, EDANS/DABCYL FRET peptide cleavage, 3 h. actives 0.62% (n = 370,000). AID 720582. O14672;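 active = inhibition above a per-campaign cutoff equal to the mean of compounds falling between control-based bounds plus 3 SD, cut at about 20% in these data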
Pemphigus Ab inh: human desmoglein-3 autoantibody binding inhibition. P32926. DSG3-coupled beads, scFv-anti-DSG3-GFP binding, flow cytometry; active compounds read low. binding (percent of control), % at 10 µM. actives 0.48% (n = 310,000);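 active = binding more than 3 SD below its plate's average and above zero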;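 note: hits lower antibody fragment binding to DSG3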
Target sequence (P32926 whole entry, looked up, the tested form may be a part): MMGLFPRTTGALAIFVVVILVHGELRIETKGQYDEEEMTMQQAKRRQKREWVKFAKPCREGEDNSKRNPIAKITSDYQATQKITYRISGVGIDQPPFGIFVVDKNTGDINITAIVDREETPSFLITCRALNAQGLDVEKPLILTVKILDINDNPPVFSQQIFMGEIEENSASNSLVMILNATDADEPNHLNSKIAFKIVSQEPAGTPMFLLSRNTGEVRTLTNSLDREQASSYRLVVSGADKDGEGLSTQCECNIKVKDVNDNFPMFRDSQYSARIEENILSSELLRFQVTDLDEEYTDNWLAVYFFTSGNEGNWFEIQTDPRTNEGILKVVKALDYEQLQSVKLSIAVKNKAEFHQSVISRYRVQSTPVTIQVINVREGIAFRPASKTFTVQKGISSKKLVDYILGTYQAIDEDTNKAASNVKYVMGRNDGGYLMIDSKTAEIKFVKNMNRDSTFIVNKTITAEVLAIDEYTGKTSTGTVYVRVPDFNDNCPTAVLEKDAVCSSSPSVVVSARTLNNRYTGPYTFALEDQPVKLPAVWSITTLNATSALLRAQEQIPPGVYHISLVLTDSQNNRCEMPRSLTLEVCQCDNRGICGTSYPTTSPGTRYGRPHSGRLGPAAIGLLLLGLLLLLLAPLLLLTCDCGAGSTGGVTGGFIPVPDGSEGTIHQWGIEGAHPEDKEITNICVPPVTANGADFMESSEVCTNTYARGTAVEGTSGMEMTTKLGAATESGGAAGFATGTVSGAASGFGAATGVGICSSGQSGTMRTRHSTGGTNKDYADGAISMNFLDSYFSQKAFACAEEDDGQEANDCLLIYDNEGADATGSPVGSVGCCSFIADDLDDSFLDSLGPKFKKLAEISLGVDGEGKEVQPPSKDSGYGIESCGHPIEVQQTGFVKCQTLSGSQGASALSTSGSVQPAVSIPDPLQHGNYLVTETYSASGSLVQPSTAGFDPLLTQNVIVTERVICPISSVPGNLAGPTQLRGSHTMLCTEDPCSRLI
ADAM17 inh: inhibitors of human ADAM17 | inhibition, % at 6.95 µM | AID 720648 | actives 0.83% (n = 370,000) | recombinant ADAM17, EDANS/DABCYL FRET peptide cleavage | P78536;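 active = inhibition above the mean of compounds lying between control limits plus 3 SD, set per campaign, cut at about 8.5% in these data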
rCAG RNA binder: molecules binding r(CAG) RNA repeats. r(CAG) RNA repeat, TO-PRO-1 dye displacement fluorescence. inhibition, % at 3 µM. actives 1.3% (n = 370,000). AID 651821;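 active = inhibition above the plate cutoff, the mean of all test compounds on that plate plus 3 SD, cut at about 35% in these data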;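 note: higher means more dye released from RNA so lower well fluorescence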
MPTP inh: blocks calcium-induced mitochondrial swelling; isolated mouse mitochondria, Ca2+ swelling absorbance, 30 min; actives 1.4% (n = 360,000); inhibition, % at 10 µM;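 active = inhibition of 50% or more, scaled per plate between neutral and stimulator controls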
proKLK7 act: activators of human kallikrein-7 zymogen | purified proKLK7, EDANS-DABCYL substrate fluorescence; 100% is mature enzyme control, 0% vehicle | actives 0.9% (n = 370,000) | P49862 | activation, % at 7 µM;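 active = activation above the mean of all tested compounds plus 3 SD, computed per campaign excluding outliers beyond control limits, cut at about 13% in these data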
MPTP counter: membrane potential counter-screen of mitochondrial pore inhibitors; shares compounds with MPTP inh; isolated mitochondria, Rhodamine 123 fluorescence; inhibition, % at 10 µM; actives 78% (n = 5,000); in the data active = inhibition above about 22%
MPTP abs DR: MPTP inhibition, dose response swelling confirmation; shares compounds with MPTP inh; isolated mitochondria swelling, absorbance; IC50, µM; actives 58% (n = 780); in the data active = IC50 below about 20 µM
MPTP cs DR: MPTP inhibitor counter-screen activity, dose response; shares compounds with MPTP inh; isolated mitochondria counterscreen, fluorescence read-out; IC50, µM; actives 49% (n = 780); in the data active = IC50 below about 80 µM
Of the large screens only hits and unclear results are named; the others gave an inactive call (follow-up assays come after a bar, where shown).

O=C(Nc1nc(-c2ccc3c(c2)OCCO3)cs1)c1ccco1	none (no result: Pemphigus Ab inh)
O=C(Cn1c(COc2ccccc2)nc2ccccc21)Nc1cc(Cl)cc(Cl)c1	MPTP inh 91.9 | MPTP counter 93.9
COc1ccc(CNC(=O)Nc2ccc([N+](=O)[O-])cc2)cc1	MPTP inh 99 | MPTP counter 82
C/C(=N\NC(=O)C(=O)Nc1ccc(C)cc1)c1ccncc1	none
CC(C)CN1CN2CCc3ccccc3C2CS1(=O)=O (stereo not drawn)	none (no result: Pemphigus Ab inh, MPTP inh)
C/C(=N\N=C(/N)SC1CC(=O)N(c2ccc(Cl)c(Cl)c2)C1=O)c1cccs1 (stereo not drawn)	none
Cc1cc(Cl)ccc1NC(=O)CN1CCCC1	none
Cc1ccc(Nc2cc(C)c3c(O)cccc3n2)cc1C	MPTP inh 72 | MPTP counter 54
O=S(=O)(c1ccc(Cl)cc1)N1CCN(C(=S)Nc2ccc(F)c(Cl)c2)CC1	MPTP inh 84.7 | MPTP counter 88.0
CC(Oc1cccc(Cl)c1)C(=O)Nc1cc(S(=O)(=O)N2CCOCC2)ccc1N1CCCC1 (stereo not drawn)	none
CC1=C/C(=C\c2ccc(Br)o2)C(=O)O1	none
COc1ccc(CNC(=O)c2cccc3c(-c4cccnc4)coc23)cc1OC	MPTP inh 99 (no result: Pemphigus Ab inh) | MPTP counter 100
Cc1cccc(/C=N/c2sc3c(c2C(=O)OC(C)(C)C)CCN(C)C3)c1O	MPTP inh 56 | MPTP counter inactive | MPTP abs DR 8.9 | MPTP cs DR 67
COc1ccc(C)cc1Nc1n[n+](-c2ccccc2)c(-c2cc(OC)c(OC)cc2Br)s1	none
CC(C)CC(=O)Nc1ccc2oc(-c3cccnc3)nc2c1	none
O=C(CSc1nc2ccccc2o1)Nc1ccc(N2CCOCC2)c(Cl)c1	MPTP inh 97 | MPTP counter 93
COC(=O)[C@H](Cc1ccccc1)NP(=O)(OC)[C@@H](C)NC(=O)OCc1ccccc1 (stereo partly drawn)	none (no result: Pemphigus Ab inh, MPTP inh)
c1csc(-c2nc3c4ccccc4c4ccccc4c3[nH]2)c1	rCAG RNA binder 59.8, MPTP inh 72.1, proKLK7 act 18.4 | MPTP counter 47.8
Fc1ccc(Nc2nc(-c3ccncc3)nc3ccccc23)cc1F	MPTP inh 71 | MPTP counter 45
COc1cccc(CNCCc2c[nH]c3ccccc23)c1OCc1ccccc1	MPTP inh 85.2 (no result: Pemphigus Ab inh) | MPTP counter 59.8
Cc1cccc(NC(=O)Nc2ccc([N+](=O)[O-])cc2)n1	MPTP inh 69 | MPTP counter 54
COC(C(=O)Nc1ccc(S(=O)(=O)Nc2ccc(F)cc2)cc1)c1ccccc1 (stereo not drawn)	none
O=C(N/N=C/c1cc(Cl)cc([N+](=O)[O-])c1O)NC12CC3CC(CC(C3)C1)C2	MPTP inh 84 | MPTP counter inactive
CC(C)(C)c1ccc(OCCCC(=O)NNC(=O)c2ccccc2O)cc1	MPTP inh 69.4 | MPTP counter 81.9
COC(=O)c1nc(NC(=O)c2ccc(Br)cc2)n[nH]1	MPTP inh 77.1 | MPTP counter inactive | MPTP abs DR inactive | MPTP cs DR inactive
CC(O)CNCCCOc1cccc(C(F)(F)F)c1 (stereo not drawn)	none
Nc1ccn([C@@H]2O[C@H](CNCc3cc(Br)ccc3OCc3ccccc3)[C@@H](O)[C@H]2O)c(=O)n1	none (no result: Pemphigus Ab inh)
CCOc1ccc(NS(=O)(=O)c2ccc(C(=O)NCC(c3ccc(OC)cc3)N3CCCC3)cc2)cc1 (stereo not drawn)	MPTP inh 85 | MPTP counter inactive | MPTP abs DR 9 | MPTP cs DR inactive
Oc1ccccc1/C=N/NC(=S)NC1CC2C=CC1C2 (stereo not drawn)	MPTP inh 56.6 (no result: Pemphigus Ab inh) | MPTP counter 70.4
NN/C(=C\[N+](=O)[O-])Nc1ccc(Cl)cc1	MPTP inh 55.3 | MPTP counter 86.5
CCOc1cc(OCC)cc(C(=O)N2CCC[C@@H]2C(=O)N2CCC[C@H]2C(=O)NCc2ccccc2)c1	none (no result: Pemphigus Ab inh, MPTP inh)
O=[N+]([O-])c1ccc(S(=O)(=O)Nc2nc3ccccc3nc2Nc2ccccc2)cc1	MPTP inh 105.5 | MPTP counter 85.7
Clc1cccc(Nc2nc(-c3ccncc3)nc3ccccc23)c1	MPTP inh 69 | MPTP counter 83
O=C1/C(=C/c2ccncc2)SC(=S)N1C1CCCCC1	none (no result: Pemphigus Ab inh)
N#Cc1cccc(C#N)c1Oc1ccc(S(=O)(=O)Nc2ccccc2)cc1	MPTP inh 54 | MPTP counter inactive | MPTP abs DR inactive | MPTP cs DR 30
CCOC(=O)C1CCCN(S(=O)(=O)c2ccc(-c3cc(C)no3)s2)C1 (stereo not drawn)	none (no result: Pemphigus Ab inh)
Cc1c(C(C)C)c(=O)n(-c2ccc(S(=O)(=O)NC3CCCCC3)cc2)n1C	none
COc1ccc(C2CC(=O)C(c3ccc4ccccc4c3)=CN2Cc2ccccc2)cc1 (stereo not drawn)	none (no result: Pemphigus Ab inh, MPTP inh)
C=CCN(CC=C)C(=O)c1ccc2nc(Cc3ccc(OC)c(OC)c3)oc2c1	MPTP inh 50.5 | MPTP counter inactive | MPTP abs DR inactive | MPTP cs DR 42.7
COCCCNC(=O)C[C@H]1C[C@@]2(C(=O)OC)C(=C[C@H](C3CCCC3)O[C@@H]2C)N(Cc2ccc(Cl)cc2Cl)C1=O	none (no result: Pemphigus Ab inh, MPTP inh)
Cc1nc2c(OCc3ccc(C(F)(F)F)cc3)cccn2c1N(C)CC1CC1	MPTP inh 81 (no result: Pemphigus Ab inh) | MPTP counter 107
CN(Cc1ccc(F)cc1)C(=O)c1cccc2c1C(=O)N(Cc1cccnc1)C2	none (no result: Pemphigus Ab inh, MPTP inh)
S=C(Nc1ccc(OCc2ccccc2)cc1)Nc1cccc(Cl)c1Cl	MPTP inh 86 | MPTP counter 79
N#C/C(=C/c1ccc(Sc2nc3ccccc3[nH]2)o1)c1ccccc1F	MPTP inh 96 (no result: Pemphigus Ab inh) | MPTP counter 83
COC(=O)c1c(NC(=O)C2CCCCC2)sc2c1CC(C)(C)NC2(C)C	MPTP inh 67 | MPTP counter inactive | MPTP abs DR 6.2 | MPTP cs DR inactive
CCN1C(=O)[C@H]2[C@@H](c3ccc(-c4ccccc4)cc3)N[C@@](C)(C(=O)OC)[C@H]2C1=O	none
O=C(NNC(=S)NC(=O)c1ccccc1[N+](=O)[O-])c1ccc(Cl)cc1Cl	none
O=S1(=O)N[C@@H](Cc2ccccc2)COc2cccc(NCCO)c21	none (no result: Pemphigus Ab inh, MPTP inh)
CCOC(=O)c1cccc(-c2cc(C(=O)OC)c3n(c2=O)CCC3)c1	none (no result: Pemphigus Ab inh, MPTP inh)
CC(=O)Nc1ccc(S(=O)(=O)N2CCN(C(=O)C(=O)c3cccc(C(F)(F)F)c3)CC2)cc1	none (no result: Pemphigus Ab inh, MPTP inh)
O=C(Nc1ccc(C(F)(F)F)cc1)N1CCN(c2ccnc3cc(Cl)ccc23)CC1	MPTP inh 79 | MPTP counter 81
